High-throughput results: PubChem, National Center for Advancing Translational Sciences (NCATS)
Cycloheximide cs – counter-screen for Shiga toxin inhibitors: cycloheximide protein synthesis inhibition; cell reporter, cycloheximide protein synthesis inhibition counterscreen; max response, %; AID 2314; hit rate 12% among 300,000; in the data active = max response mostly above about 13%, no sharp cut-off; inactive = mostly below about 14%; also: read at 38.3 µM for the half of the compounds with a filed dose; 0% is about no effect
Pf growth 48h – P. falciparum growth inhibition at 48 hours (one generation); P. falciparum luciferase growth in erythrocytes, 48 h; hit rate 5.9% among 310,000; Potency, µM (top dose mostly 28.7 µM), for the others: at the highest dose activity change, negative = inhibition, actives largely listed as inhibitors; AID 504832; also: potency is read from the fitted curve at half-maximal effect; % is scaled to controls: 0 for no effect and ±100 for the full control effect
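Erythrocytes infected with P. falciparum carrying an integrated firefly luciferase reporter (2% hematocrit, 0.1% parasitemia final) were exposed to compounds in RPMI 1640 with 0.5% Albumax at 37 C, 5% CO2. Growth inhibition was scored as reduced luminescence.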
Pf growth 96h – P. falciparum growth inhibition at 96 hours | AID 504834 | P. falciparum luciferase reporter growth, 96 h | hit rate 6.9% among 320,000 | Potency, µM (top dose mostly 28.7 µM), for the others: at the highest dose activity change, negative = inhibition, most hits filed as inhibitors; also: potency is read from the fitted curve at half-maximal effect; % is scaled to controls: 0 for no effect and ±100 for the full control effect
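Parasite growth measured via integrated firefly luciferase reporter in P. falciparum. Infected erythrocytes at 2% hematocrit, 0.05% parasitemia final were treated 96 hours at 37 C under 5% CO2, and luminescence was read.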
Shiga toxin inh – inhibitors of Shiga toxin in Vero cells | Vero cells, Shiga toxin protein synthesis inhibition reporter | inhibition, % at 38.7 µM | hit rate 9.2% among 290,000 | AID 2315; in the data active = inhibition mostly above about 28%, no sharp cut-off; inactive = mostly below about 43%; also: 0% is about no effect
NS1 inh – blocks influenza NS1 protein function; Potency, µM (top dose mostly 46.1 µM), for the others: at the top dose activity, positive = more growth; hit rate 0.4% among 270,000; AID 2326; calls by dose curve; also: potency is read from the fitted curve at half-maximal effect; actives are rising curves; nearly all actives have a fitted effect of over 50% in size
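Growth recovery, yeast-based: influenza A NS1 expressed in S. cerevisiae causes slow growth, and suppressors are detected by OD600. The parent strain without NS1 is used as positive control.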
Numbers without * were called inactive; ? = inconclusive; · = not tested or not shown. Rows were chosen to be rich in hits. Some 21% of all compounds tested hit in one or more screens of this group. Unless noted, calls follow the shape of the dose curve; as a rule, active = well fitted inhibition curve with a large enough effect; inconclusive = small, poorly fitted or top-dose-only effect, or another doubt; inactive = no such curve, though single readings can be large or run the other way.

SMILES	Cycloheximide cs	Pf growth 48h	Pf growth 96h	Shiga toxin inh	NS1 inh
CC(C)(CO)NCc1c(OCc2ccc(Cl)cc2)ccc2ccccc12	-7	?	4.1µM*	·	-24%
COC(=O)c1ccccc1C(=O)N1CC(O)CO1 (configuration not stated)	-4	·	36%	-3	2%
Cc1ccnc2nc(C(=O)Nc3cc(Cl)ccc3N3CCOCC3)nn12	0	0.15µM*	0.23µM*	-9	4%
O=C(CNC1CCN(Cc2ccccc2)CC1)Nc1ccc(S(=O)(=O)N2CCCCC2)cc1	-1	?	?	3	1%
COc1cc(CNCc2ccccn2)ccc1OCC(N)=O	5	-14%	47%	24	?
CCC(COC(=O)Nc1cccc(C)c1C)NC(=O)OCC(C)C (configuration not stated)	-4	4%	?	-10	3%
COc1ccc(CNC(=O)C2CCCN2S(=O)(=O)c2ccccc2)cc1 (configuration not stated)	-1	·	0%	-13	6%
CCC(C)(C)n1nnnc1C(c1ccc(C)cc1)N1CCC(C)CC1 (configuration not stated)	8	10µM*	145%	16	-26%
Cc1ccc(-c2cc(C(=O)N3CCN(c4ccc(F)cc4)CC3)c3ccccc3n2)o1	29*	-2%	?	45	-63%
COc1ccc(C2CC(c3cccs3)=NN2C(=O)c2ccccc2)cc1OC (configuration not stated)	2	·	0.41µM*	-4	-1%
O=C(CCn1nnc2ccccc21)N1CCN(c2ccccc2)CC1	27	38%	-11%	78*	-2%
CCN(CC)CC(=O)N1c2ccccc2CCc2ccc(NC(=O)c3cc(OC)c(OC)c(OC)c3)cc21	5	12µM*	9.3µM*	9	1%
O=C(Nc1sc2c(c1C(=O)O)CCCC2)C(=O)N1CCOCC1	20*	33%	16%	33*	9%
CC(C(=O)N1CCN(Cc2ccccc2)CC1)c1ccc([N+](=O)[O-])cc1 (configuration not stated)	-1	51%	-10%	-1	-4%
CCOc1ccc(NC(=O)CN2CCCC2c2cccs2)cc1S(=O)(=O)N1CCCC1 (configuration not stated)	·	12µM*	15µM*	·	·
O=C(Cc1ccc(F)cc1)Nc1ccc(S(=O)(=O)N2CCCC2)cc1	·	15%	?	·	·
CCOC(=O)c1sc(NC(=O)C(OC(C)=O)c2ccccc2)nc1C (configuration not stated)	25*	-24%	10µM*	39*	-7%
CCOc1ccccc1NC(=O)N1CCC(n2nnc3cc(C)ccc32)CC1	-5	?	?	-11	-6%
O=C(Nc1ccc(C(F)(F)F)cc1)c1ccc2nc[nH]c2c1	23*	0%	-6%	54*	-52%
C[C@H](NC(=O)C1CC(=O)N(c2ccc(F)cc2)C1)C(=O)N1CCCCC1 (some centres not stated)	-2	26%	65%	11	10%
Cc1cc2n(n1)C(c1sccc1C)Nc1ccccc1-2 (configuration not stated)	3	33%	·	35	-13%
Cc1ccc(N)cc1NC(=O)CN1CCOCC1	-2	10%	?	-3	?
COc1ccc(CNC(=O)Cn2cccc2C(=O)c2ccccc2C)cc1	71*	40%	?	60*	-11%
COc1cc(/C=C(\NC(C)=O)C(=O)Nc2cccc(O)c2)ccc1OC(C)=O	7	12%	?	12	6%
Cc1nc(C)c(-c2csc(Nc3cccc(O)c3)n2)s1	45*	33%	?	35*	4%
SMILES	Cycloheximide cs	Pf growth 48h	Pf growth 96h	Shiga toxin inh	NS1 inh
C/C1=C\[C@@H](C)C/C=C/[C@H]2[C@@H]3O[C@]3(C)[C@@H](C)[C@H]3[C@H](Cc4c[nH]c5ccccc45)NC(=O)[C@]32C(=O)/C=C/C(=O)[C@@H]1O	1	0.29µM*	59%	-1	1%
O=C(C1CCN(S(=O)(=O)c2ccccc2)CC1)N1CCOCC1	4	-14%	·	-8	-12%
Cc1cc(NC(=O)c2cccs2)no1	33*	88%	126%	57*	4%
Cc1c(C2C(C#N)=C(N)N(c3cccc([N+](=O)[O-])c3)C3=C2C(=O)CCC3)cnn1C (configuration not stated)	-5	10%	-19%	3	8%
O=C(CCc1nc(-c2ccccc2Cl)no1)NC1CCCCC1	-3	20%	-1%	-6	-4%
Cc1ccc(-n2ncc3c(=O)n(-c4ccc(C)c(C)c4)c(C)nc32)cc1	-4	-19%	107%	4	-3%
COC(=O)c1[nH]c2ccc(F)cc2c1NC(=O)CCN1CCN(Cc2ccc3c(c2)OCO3)CC1	-5	12µM*	-1%	-4	7%
CC1=CC(C)(C)Nc2ccc(Cc3ccc4c(c3)C(C)=CC(C)(C)N4)cc21	-7	?	?	-6	?
Cc1onc(-c2ccccc2)c1C(=O)N/N=C/c1cc(Br)c(O)c(Br)c1	-3	1%	16%	-4	19%
Cc1ccc2nc(N(CCCN(C)C)C(=O)c3ccc4ncsc4c3)sc2c1	41*	-6%	-30%	89*	-10%
CC(OC(=O)Cn1cnc2c1c(=O)n(C)c(=O)n2C)C(=O)NC1(C#N)CCCCC1 (configuration not stated)	·	2%	31%	·	·
CCc1nnc(NS(=O)(=O)c2ccc(NC(=S)NC(=O)/C=C/c3ccc(F)cc3)cc2)s1	-3	-2%	10µM*	-10	-20%
Cc1cc(C(=O)N2CC=C(c3ccccc3)CC2)c2ccccc2n1	·	?	-1%	·	·
O=C(Nc1ccc(Nc2ccncc2)cc1)c1ccc(Nc2ccnc3ccc([N+](=O)[O-])cc23)cc1[N+](=O)[O-]	-2	1.5µM*	0.52µM*	-7	8%
CNC(=S)N/N=C(\C)c1ccc(N2CCOCC2)cc1	61*	-4%	10µM*	85*	-17%
Cc1ccc(OCCSc2ncccn2)c(C)c1	49*	121%	31%	96*	6%
Cc1nn(-c2ccccc2)c(C)c1C(=O)NCc1ccccc1F	-5	-24%	-18%	-1	5%
CCc1c(C)nc2cc(-c3ccc(OC)c(OC)c3)nn2c1N1CCC(C)CC1	12	7.4µM*	44%	132	3%
CCn1nnnc1SCC(=O)N1CCCc2ccccc21	6	20%	?	25	2%
CCn1c(SCc2ccc(F)cc2)nnc1C1CCN(S(=O)(=O)c2ccc(OC)cc2)CC1	-1	12µM*	8.3µM*	-2	-12%
Cc1cccc(Cn2ccc(NC(=O)c3cccnc3)n2)c1	3	18%	24%	5	5%
COc1ccc(CCNC(=O)C(=O)NCC2OCCN2S(=O)(=O)c2ccc3c(c2)OCCO3)cc1 (configuration not stated)	34*	7%	?	11	9%
CCOC(=O)c1c(C)[nH]c(C(=O)COC(=O)C2(C)CC2(Cl)Cl)c1C (configuration not stated)	53*	·	12%	49	-8%
CCCCCCNCC1OCc2ccccc2CO1	2	1%	13%	-7	-9%
Cc1ccc(-n2nc3c(c2NC(=O)c2ccccc2)CS(=O)(=O)C3)cc1C	11	-7%	-19%	26	4%
Cc1ccc(-c2n[nH]c(=S)n2/N=C/c2ccc(C)s2)cc1	-7	12µM*	12µM*	-17	13%
COc1cccc(NC(C)(C)c2nnnn2-c2c(C)cccc2C)c1	2	8%	-7%	5	-1%
COc1cc(/C=C2/NC(=O)NC2=O)cc(Br)c1OCc1ccc(C(=O)O)cc1	5	3%	?	3	·
